# Source: PubChem BioAssay AID463173 (ICCB-Longwood Screening Facility, Harvard Medical School, 2010)
# The whole screen tested about 52,000 compounds, of which about 4,300 (8.3%) were called active. Shown is part of a subset that was picked to be rich in actives. Values without a mark were called inactive. Cut-off read from the data, not from the text of the source: active = survival mostly below about 52% (no sharp cut-off); inactive = mostly above about 56%.
# Tested on: DeltatarO mutant
# Assay: growth inhibition of S. aureus wild type versus tarO mutant, primary screen, teichoic acid synthesis inhibitors, RN4220, OD600 (AID 463173)
# Settings: OD600, 18 h, stronger effect = lower value, screened at 18.75 µg/mL (by protocol)
row,SMILES,survival
1,CCn1c2ccccc2c2cc(CN3CCN(Cc4ccco4)CC3)ccc21,81%
2,CCOC(=O)c1nc(Nc2ccc(C(=O)OC(C)C)cc2)c2ccccc2n1,68%
3,Cc1cccc(NC(=O)NC2CC3CCCC(C2)N3CC(C)C)c1 (stereo not drawn),94%
4,CC(C)(C)C1CCc2nc(NC(=O)c3ccc([N+](=O)[O-])cc3)sc2C1 (stereo not drawn),95%
5,Cc1sc(N)nc1-c1cccs1,96%
6,CCOc1ccc(CCNC(=O)CCCc2nnc3n(CC)c(=O)c4sccc4n23)cc1OCC,92%
7,CCCS(=O)(=O)Nc1cc(-c2cn3cccc(C)c3n2)ccc1C,59%
8,CCOc1ccc(NC(=O)C(C)n2c(=O)cc(C)c3c(C)nn(-c4ccccc4)c32)cc1 (stereo not drawn),83%
9,COc1ccc(-c2nn(-c3ccc(C)c(Cl)c3)c3c2cnc2cc(OC)c(OC)cc23)cc1,94%
10,CCCOC(=O)c1ccc(NC(=O)Cc2csc(C)n2)cc1,105%
11,CC(=O)Nc1ccccc1-c1nc2ccccc2n(C(C)C(=O)Nc2ccccc2C(F)(F)F)c1=O (stereo not drawn),98%
12,Cn1c(=O)c2c(nc(N3CCOCC3)n2Cc2ccccc2)n(C)c1=O,52%
13,COC(=O)c1ccc2c(=O)n(CCCCCC(=O)NCCc3ccccc3)c(=O)[nH]c2c1,79%
14,Cc1ccc(C(C)C)c(OCC(=O)Nc2cc(-c3nc4ccccc4[nH]3)ccc2C)c1,71%
15,Cc1ccc(C)c(CN2CCC(CNC(=O)Cn3ncc4c([nH]c5ccccc54)c3=O)CC2)c1,70%
16,C=CCc1cccc2cc(NC(C)=O)c(=O)oc12,76%
17,CCC(=O)N1CCc2cc(S(=O)(=O)NC(Cc3ccccc3)C(=O)Nc3ccc(C)cc3)ccc21 (stereo not drawn),64%
18,CCc1ccc(S(=O)(=O)Nc2ccc3c(c2)n(C)c(=O)c(=O)n3C)cc1,79%
19,COc1cc(C2c3c(-c4cc(C)ccc4O)n[nH]c3C(=O)N2CCCO)ccc1OCCC(C)C (stereo not drawn),58%
20,CC1=C(C)NC(=S)SC1,101%
21,Fc1ccc(CNc2nc(-c3ccccc3)cc(C(F)(F)F)n2)cc1,4% (active)

row,SMILES,survival
1,Cc1ccc(N(C)S(=O)(=O)c2ccc(-c3coc(C)n3)cc2)cc1,75%
2,CCN(CC)CCCNC(=O)Cn1ncc2c3ccccc3n(Cc3ccccc3)c2c1=O,95%
3,On1c2c(c3c4nonc4ccc31)CCCC2,0% (active)
4,COc1ccc(-c2nnc(SCc3cccc(Cl)c3)o2)cc1,22% (active)
5,CC(C)CC(=O)Nc1cccc(-c2cn3cccnc3n2)c1,83%
6,Cc1ccc(NC(=O)C2CCN(C(=O)c3cnn(-c4ccccc4)c3-n3cccc3)CC2)cc1,93%
7,Cc1ccc(Cn2c(=O)n(CCCCC(=O)NCc3ccccc3Cl)c(=O)c3ccccc32)cc1,102%
8,CSc1ccc(CCNC(=O)c2cnc3c(C)cccn3c2=O)cc1,89%
9,Cc1ccc2c(=O)cc(C(=O)N(Cc3ccc(N(C)C)cc3)C3CCS(=O)(=O)C3)oc2c1 (stereo not drawn),115%
10,CC1CCC(NC(=O)CCc2cn(Cc3ccccc3Cl)c3ccccc23)CC1 (stereo not drawn),51% (active)
11,COc1ccccc1NC(=O)CN1C(=O)CCSc2ccccc21,89%
12,NNc1ccc2nnc(C(F)(F)F)n2n1,73%
13,CCOc1ccc(N2CC(c3nc4ccccc4n3CCC3CCCCC3)CC2=O)cc1 (stereo not drawn),33% (active)
14,Cc1cccc(NC(=O)c2c(NC(=O)c3ccccc3)sc3c2CCCC3)c1,61%
15,Cn1cccc1/C=N/NC(=O)c1ccccn1,77%
16,COc1ccc(CNc2nc(-c3ccco3)nn2S(=O)(=O)c2ccc3ccccc3c2)cc1OC,58% (active)
17,C#CCOc1ccc(-c2nnc(Nc3ccc(NC(C)=O)cc3)c3ccccc23)cc1,60%
18,COc1ccc(Nc2cc(C)c3ccccc3n2)cc1,96%
19,COc1ccc(CNS(=O)(=O)c2cc(Br)cc3c2N(C(C)=O)C(C)C3)cc1 (stereo not drawn),131%
20,COc1ccc(N2CCN(C(=O)CN3C(=O)COc4ccc(S(=O)(=O)N5CCC(C)CC5)cc43)CC2)cc1,81%
21,CC1=Nc2cc(C(=O)NC3CCCC3)ccc2Sc2ccc(Cl)cc21,77%

row,SMILES,survival
1,COc1ccc(-c2noc(-c3ccc(NCC4CCCO4)c([N+](=O)[O-])c3)n2)cc1 (stereo not drawn),42% (active)
2,COc1cccc(C(=O)Nc2ccccc2C(=O)OCc2cc(=O)n3nc(C4CC4)sc3n2)c1,65%
3,O=C1c2[nH]nc(-c3ccc(Br)cc3)c2C(c2cccc(O)c2)N1c1ccc(Cl)cc1 (stereo not drawn),-10% (active)
4,COc1ccc(-c2ccc(=O)n(CC(=O)Nc3ccc(N(C)C)cc3)n2)cc1,90%
5,Cc1ccsc1CN(C(=O)COc1ccc(Cl)cc1)C1CCS(=O)(=O)C1 (stereo not drawn),86%
6,CCc1ccc(-c2nc3cc(NC(=O)c4ccc(F)cc4)ccc3o2)cc1,83%
7,COc1ccccc1C(=O)Nc1c(C(=O)N2CCN(c3ccccc3F)CC2)oc2ccccc12,92%
8,CCn1c(CN2CCC(C)CC2)nc2cc(NC(=O)COc3ccc([N+](=O)[O-])cc3)ccc21,82%
9,COc1ccc(CC(=O)Nc2sc3c(c2C(=O)Nc2cccc(Cl)c2)CCCCC3)cc1,59%
10,COc1ccc(NC(=O)Cn2c(=O)n(-c3ccc(C)c(C)c3)c(=O)c3c(C)c(C)sc32)cc1,139%
11,COc1cccc(N2CCN(c3nc4ccc(C(=O)c5ccccc5)cc4n4c(C)nnc34)CC2)c1,102%
12,COc1ccc(CNC(=O)c2ccc3c(c2)nc2n3CCCCC2)cc1,89%
13,CCCc1cc(=O)oc2c(C)c3c(cc12)CN(CCc1ccc(Cl)cc1)CO3,39% (active)
14,COc1ccccc1N1CCN(c2cc(N3CCCC3)nc(C)n2)CC1,98%
15,O=C(CC(c1cccs1)N1Cc2ccccc2C1=O)Nc1ccc(Cl)cc1 (stereo not drawn),131%
16,Cc1ccc(C(C(=O)NC2CCCCC2)N(C)Cc2ccccc2)cc1 (stereo not drawn),-3% (active)
17,Cc1ccc(Cl)cc1N1CCN(C(=O)CCCn2c(=O)[nH]c3ccc(Br)cc3c2=O)CC1,29% (active)
18,CC1CCCN(c2ncnc3c2nnn3C)C1 (stereo not drawn),75%
19,CCOc1ccc(S(=O)(=O)NC(=O)N(CC)Cc2cc3ccccc3o2)cc1,76%
20,COc1ccc(NC(=O)c2cc3c([nH]c2=O)CC(c2ccccc2)CC3=O)cc1 (stereo not drawn),91%
21,Cc1ccccc1NC(=O)c1c(C)oc2ccc(O)c(CN3CCN(C)CC3)c12,77%

row,SMILES,survival
1,Cc1ccc(NCc2cc3cc4c(cc3n(CC(=O)Nc3ccc(F)cc3F)c2=O)OCCO4)cc1,70%
2,Cc1ccc(-c2cc3nccc(-c4cc([N+](=O)[O-])ccc4O)n3n2)cc1,29% (active)
3,Cc1ccc(CCNC(=O)c2cc(C)nc3c2c(C)nn3-c2ccc(C)cc2)cc1,25% (active)
4,CCCc1ccc(OC(C)C(=O)Nc2sc3c(c2C(=O)OC)CCCCC3)cc1 (stereo not drawn),9% (active)
5,O=C(Nc1c(C(=O)N2CCN(c3ccccc3F)CC2)oc2ccccc12)c1ccco1,69%
6,Cc1ccc(C(=O)CSc2nnnn2C2CCCC2)cc1C,67%
7,CCOC(=O)c1ccc(N2C(=O)c3n[nH]c(-c4cccs4)c3C2c2cccc(F)c2)cc1 (stereo not drawn),105%
8,COc1ccc(OC)c(NC2=C(c3ccccc3)C(=O)c3ccccc32)c1,62%
9,CCOc1ccc(NC(=O)C(=O)NCCc2csc(-c3ccc(C(F)(F)F)cc3)n2)cc1,94%
10,Cc1cccc(N2CCN(C(=O)c3ccc4c(c3)N(Cc3ccccc3)C(=O)c3ccccc3S4(=O)=O)CC2C)c1 (stereo not drawn),63%
11,NC(=O)c1cc(Cl)nc2ccccc12,81%
12,CCC1CCCCN1C(=O)CSc1nc(-c2ccc(OC)cc2)cc(C(F)(F)F)n1 (stereo not drawn),1% (active)
13,CC1=C(c2ccc(C)c(C)c2)S(=O)(=O)N=C1N1CCC(C(=O)NCc2ccccc2C)CC1,76%
14,Cc1ccc2oc(=O)c3cnn(CC(=O)N4CCN(c5ccccc5)CC4)c3c2c1,123%
15,CCOC(=O)c1c(NC(=O)CS(=O)(=O)c2ccc(C)cc2)sc2c1CCCCC2,66%
16,O=C(COc1ccc(S(=O)(=O)NC2CCCCC2)cc1)Nc1ccc(C(F)(F)F)cc1,64%
17,CCOc1ccc(-c2nc(Cn3ccn4nc(-c5ccc(OCC)c(Cl)c5)cc4c3=O)c(C)o2)cc1,96%
18,COc1cccc(C(=O)c2sc(Nc3ccc(F)c(Cl)c3)nc2N)c1,55%
19,CC1CCN(c2nc3ccc(C(=O)NC(C)C)cc3s2)CC1,74%
20,Cc1ccc(C)c(Cn2c(=O)n(CC3CCC(C(=O)N4CCOCC4)CC3)c(=O)c3sccc32)c1 (stereo not drawn),80%
